Data taken from PubChem BioAssay (NCI).
This is part of a sample that, as a whole, favours compounds with a hit. Of some 83,000 tested, about 20% had one in any assay.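 Compound tested at a single concentration for 48 hours in 96-well plates; a percent growth value below 10 was scored as active.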 Values without a mark were called inactive. Calls of active or inactive are those of the source.

Tested on: SK-MEL-28 melanoma
Assay: NCI-60 one-dose screen, 48 h (100 = growth as untreated, 0 = no growth, -100 = all killed)
Conditions: 10 µM unless noted
Description: Growth inhibition of the SK-MEL-28 human tumor cell line is measured as a screen for anti-cancer activity. Cells are grown in 96 well plates and exposed to the test compound for 48 hours. Compounds are tested at a single concentration, which is 10^-5 M for most compounds. The reported endpoint is percent growth (GI% or GIPRCNT), where numbers from 0 - 100% represent growth inhibition, and numbers from -100% - 0 represent cell death. For example, a value of 40 represents 60% growth inhibition. A value of 0 means no net growth occurred over the course of the experiment. A value of -40 indicates 40% of cells at the beginning of the experiment died by the end of the experiment. A value of -100 means all cells are dead at the end of the experiment.
NCI-60 Human Tumor Cell Lines Screen was performed using the standard one-dose NCI protocol, which is described in more detail at https://dtp.cancer.gov/discovery_development/nci-60/default.htm.
Compounds with GIPRCNT values below 10 were considered active. Activity score was based on GIPRCNT using the following formula: […]
Score is 0 for GIPRCNT values of 100 or above, 50 for GIPRCNT values of 0, and 100 for GIPRCNT values of -100.

| Structure (SMILES) | growth |
| --- | --- |
| COc1cc(/C=C\C(=O)O)ccc1OCc1ccccc1 | 110% |
| CN[C@@H](C)C(=O)N[C@H]1CCS[C@H]2CC(C)(C)[C@@H](C(=O)N[C@H]3c4ccccc4C[C@H]3OCC#CC#CCO[C@@H]3Cc4ccccc4[C@@H]3NC(=O)[C@H]3N4C(=O)[C@@H](NC(=O)[C@H](C)NC)CCS[C@H]4CC3(C)C)N2C1=O | 107% |
| Cn1ccnc1C(=O)/C=C/c1ccc(CC(=O)Nc2ccc(Cl)cc2)cc1 | 70.9% |
| N#Cc1c(NC(=O)NCc2ccccc2)sc2c1CCCC2 | 64.9% |
| CC(=O)[C@@H]1CC[C@]2(C(N)=O)CC[C@]3(C)[C@H](CC[C@@H]4[C@@]5(C)CCCNC(C)(C)[C@@H]5CC[C@]43C)[C@@H]12 | 95.8% |
| O=C(Nc1cccc(C(=O)N2CCc3ccc(Cl)cc32)c1)c1ccco1 | 59.9% |
| Cc1cnc(C(=O)Nc2nc3ccc(S(=O)(=O)Nc4ccc(C5(C(F)(F)F)CC5)cc4)cc3[nH]2)cn1 | 54.1% |
| CC1(C)NCCC[C@]2(C)[C@H]3CC(=O)[C@H]4[C@@H]5C[C@](C)(CO)CC[C@]5(C)CC[C@@]4(C)[C@]3(C)CC[C@@H]12 | 105% |
| COc1ccc(/C=N/NC(=O)c2cnn3c2NC(c2ccccc2)C3)cc1OC (stereo not given) | 78% |
| C=C1C(=O)O[C@H]2[C@H]1CC/C(CNC(=O)CCc1ccc(OC)cc1)=C\CC[C@@]1(C)O[C@@H]21 | 59.5% |
| Cn1ccnc1C(=O)/C=C/c1ccc(CC(=O)Nc2ccc(F)cc2)cc1 | 85.9% |
| CC(=O)OC[C@]12CC[C@@H](C(=O)CBr)[C@@H]1[C@H]1CC[C@@H]3[C@@]4(C)CC[C@H](OC(C)=O)C(C)(C)[C@@H]4CC[C@@]3(C)[C@]1(C)CC2 | 99.8% |
| CCCCOc1ccc(/C(C)=N/Nc2cc(C)nc3ccc(Br)cc23)cc1 | 106% |
| COc1cc(/C=N/NC(=O)c2cnn3c2NC(c2ccccc2)C3)ccc1OCc1ccccc1 (stereo not given) | 24.1% |
| C=C1C(=O)O[C@H]2[C@H]1CC/C(CNS(=O)(=O)c1cccc3ccccc13)=C\CC[C@@]1(C)O[C@@H]21 | 2.74% (active) |
| c1ccc(-c2cn3c(ccc4ccccc43)n2)cc1 | 68.5% |
| COc1cc2nc(-c3ccc(C(F)(F)F)cc3)cc(OCCN3CCCCC3)c2cc1OC | 70.2% |
| Oc1ccc(C2c3ccccc3Oc3ccccc32)c2cccnc12 | 36% |
| O=C(Nc1ccc(Cl)cc1)c1cc(NCc2cc(O)ccc2O)ccc1O | 99.2% |
| COC(=O)N[C@H]1CCc2c(Cl)c(OC)c(OC)c(OC)c2-c2ccc(SC)c(=O)cc21 | 60.8% |

| Structure (SMILES) | growth |
| --- | --- |
| CCOC(=O)[C@@H]1CCCN(S(=O)(=O)c2ccc(S(=O)(=O)N(CC)CC)c(F)c2)C1 | 93.4% |
| CCOC(=O)Oc1c(OC)cc(C(=O)c2ccc(OC)c(O)c2OC)cc1OC | 53.1% |
| COc1ccc(C(=O)c2nc3ccccc3n2CC(=O)c2ccc(F)cc2)cc1 | 80.2% |
| C=C1C(=O)O[C@H]2[C@H]1CC/C(CNC(=O)C(C)c1ccc(CC(C)C)cc1)=C\CC[C@@]1(C)O[C@@H]21 (stereo not given in full) | -76.9% (active) |
| COc1cc(C2C3CC4CCCC[C@H]4N3[C@@]3(C(=O)Nc4cc(Cl)ccc43)C2C(=O)c2nc3ccccc3[nH]2)cc(OC)c1OC (stereo not given in full) | 82.4% |
| COc1ccc(C(=O)/C=C/c2cc3ccccc3n3nnnc23)cc1 | 110% |
| N#Cc1c(-c2cccc([N+](=O)[O-])c2)nc(SCC(=O)c2ccc(Cl)cc2)[nH]c1=O | 107% |
| CCCN1[C@@H]2CC[C@H]1/C(=C\c1ccc(OC)c(OC)c1)C(=O)/C2=C/c1ccc(OC)c(OC)c1 | 73.2% |
| Fc1ccc(-c2cn3c(nc4ccccc43)c(-c3ccccc3)n2)cc1 | 185% |
| O=C(Cc1ccc(/C=C/C(=O)c2nccs2)cc1)Nc1ccccc1 | 105% |
| O=c1c2c(c(=O)n1O)c1c3ccc[nH]c3nc1c1nc3[nH]cccc3c12 | 96.2% |
| COc1cc2nc(-c3ccc(C(F)(F)F)cc3)cc(OCCCN3CCCC3)c2cc1OC | 71.9% |
| CCCCCN1C=C/C(=C\C(=O)n2ccc3ccccc32)c2ccccc21 | 104% |
| COc1cc(C2C3=C(COC3=O)N(CCO)c3cc4c(cc32)OCO4)cc(OC)c1OC (stereo not given) | 44.7% |
| CCOC(=O)c1cc(C(=O)c2ccc(OC)cc2)n2ccc(/C=C/c3cc[n+](CC(=O)c4ccc(OC)cc4)cc3)cc12 | 103% |
| O=C(c1ccccc1)N1N=C(c2ccc(-n3ccc(C(F)(F)F)n3)c(F)c2)CC1c1ccc[nH]1 (stereo not given) | 111% |
| NC(=O)Nc1ccc(-n2cnc3cc(-c4ccc(O)cc4)ccc32)cc1 | 100% |
| CC(Sc1nc2ccccc2c(=O)n1CCc1ccc(S(N)(=O)=O)cc1)C(=O)Nc1ccc(Cl)cc1 (stereo not given) | 105% |
| CCOC(=O)CCN(CC(C)C)C(=S)Nc1ccccc1 | 106% |
| CC(=O)[C@@H]1CC[C@]2(CO)CC[C@]3(C)[C@H](CC[C@@H]4[C@@]5(C)CCCNC(C)(C)[C@@H]5CC[C@]43C)[C@@H]12 | 113% |
